Laboratory results reported in PubChem BioAssay.
Calls of active or inactive are those of the source.

Legend:
[1] = compounds binding Alexa647 anti-His antibody – biochemical, small-molecule microarray, 635 nm fluorescence, artefact control for SMM control protein annotation, primary screen (AID 1128); settings: higher = more signal;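 note: score merges feature fluorescence with signal-to-noise for each printed compound spot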
[2] = test system: Human papillomavirus type 1a E7 protein (residues 1-88); assay: HPV1a E7 small-molecule binders, primary screen, biochemical, small-molecule microarray, residues 1-88, 635 nm (AID 1129); settings: small-molecule microarray binding, fluorescence 635 nm; higher = more signal
[3] = biological target: Focal adhesion kinase 1 (Homo sapiens) (UniProt Q05397); assay: PTK2 protein binding on printed compound slides – biochemical, small-molecule microarray, 635/667 nm fluorescence, BSA, DTT, primary screen (AID 1130); settings: 635 nm fluorescence, higher = more signal;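 note: composite of spot emission at 667 nm and signal to noise over triplicate slides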
Focal adhesion kinase 1 (Homo sapiens), sequence (Q05397 whole entry, looked up): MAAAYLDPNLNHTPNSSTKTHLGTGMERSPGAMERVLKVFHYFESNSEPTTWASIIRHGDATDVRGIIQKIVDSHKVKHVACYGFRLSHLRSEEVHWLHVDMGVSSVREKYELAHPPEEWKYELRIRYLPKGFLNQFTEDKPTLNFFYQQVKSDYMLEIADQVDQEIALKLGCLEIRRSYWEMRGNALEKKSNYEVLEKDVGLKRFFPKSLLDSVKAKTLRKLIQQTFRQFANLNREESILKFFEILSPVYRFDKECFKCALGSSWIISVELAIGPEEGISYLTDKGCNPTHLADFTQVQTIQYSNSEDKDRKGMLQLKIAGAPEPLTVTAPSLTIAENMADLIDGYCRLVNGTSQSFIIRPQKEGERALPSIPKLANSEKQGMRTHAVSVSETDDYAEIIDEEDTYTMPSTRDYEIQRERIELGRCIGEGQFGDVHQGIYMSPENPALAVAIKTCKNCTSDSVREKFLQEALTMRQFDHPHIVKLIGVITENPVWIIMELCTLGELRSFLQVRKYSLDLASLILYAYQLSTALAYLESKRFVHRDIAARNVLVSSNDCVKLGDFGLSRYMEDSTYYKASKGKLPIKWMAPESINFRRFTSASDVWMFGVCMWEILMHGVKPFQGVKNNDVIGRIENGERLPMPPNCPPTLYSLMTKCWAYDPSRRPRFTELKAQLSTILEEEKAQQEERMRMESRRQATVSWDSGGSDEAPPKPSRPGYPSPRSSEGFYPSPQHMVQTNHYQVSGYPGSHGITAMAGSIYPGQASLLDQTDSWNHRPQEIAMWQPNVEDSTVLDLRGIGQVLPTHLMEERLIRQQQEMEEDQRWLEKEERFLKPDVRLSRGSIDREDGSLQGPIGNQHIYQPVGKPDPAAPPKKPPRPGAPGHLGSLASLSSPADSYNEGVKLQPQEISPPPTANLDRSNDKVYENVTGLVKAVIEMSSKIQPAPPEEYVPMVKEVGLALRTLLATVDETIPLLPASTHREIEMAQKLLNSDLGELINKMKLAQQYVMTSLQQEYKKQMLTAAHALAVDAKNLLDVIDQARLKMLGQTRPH

[4] = test system: Fibrinogen (Alexa647-labelled); assay: Alexa647-fibrinogen binding to printed small molecules – biochemical, small-molecule microarray, 635/667 nm fluorescence, artefact control for SMM control-protein annotation, profiling panel (AID 1131); settings: fibrinogen-A647 binding fluorescence, higher = more signal;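 note: z-score merges 667 nm fluorescence with per-spot signal-to-noise over triplicate slides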
[5] = biological target: Follistatin (Homo sapiens) (UniProt P19883); assay: FST protein binding to printed compounds – biochemical, small-molecule microarray, 635/667 nm fluorescence, primary screen (AID 1132); settings: 635 nm fluorescence, higher = more signal
Follistatin (Homo sapiens), sequence (P19883 whole entry, looked up): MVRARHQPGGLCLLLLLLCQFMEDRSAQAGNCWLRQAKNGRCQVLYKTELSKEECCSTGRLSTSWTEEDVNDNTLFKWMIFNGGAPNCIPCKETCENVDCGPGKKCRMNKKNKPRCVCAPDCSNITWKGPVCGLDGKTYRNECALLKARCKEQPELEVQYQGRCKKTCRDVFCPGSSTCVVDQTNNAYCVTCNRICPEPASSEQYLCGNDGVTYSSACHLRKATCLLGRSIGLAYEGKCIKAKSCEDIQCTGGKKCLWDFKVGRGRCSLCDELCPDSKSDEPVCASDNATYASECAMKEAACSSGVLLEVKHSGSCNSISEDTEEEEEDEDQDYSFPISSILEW

[6] = biological target: Fibroblast growth factor 2 (Homo sapiens) (UniProt P09038); assay: basic fibroblast growth factor binding to printed compounds – biochemical, small-molecule microarray, 635/667 nm fluorescence, primary screen (AID 1133); settings: FGF2, fluorescence 635/667, higher = more signal
Fibroblast growth factor 2 (Homo sapiens), sequence (P09038 whole entry, looked up): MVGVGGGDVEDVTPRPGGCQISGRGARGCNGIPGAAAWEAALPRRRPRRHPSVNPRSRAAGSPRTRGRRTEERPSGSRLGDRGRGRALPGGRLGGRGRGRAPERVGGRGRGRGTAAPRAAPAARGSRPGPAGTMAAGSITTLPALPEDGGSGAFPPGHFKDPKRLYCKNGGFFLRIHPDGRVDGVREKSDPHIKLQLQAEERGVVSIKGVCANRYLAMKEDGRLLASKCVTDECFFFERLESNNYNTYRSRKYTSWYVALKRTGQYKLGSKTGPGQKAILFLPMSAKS

[7] = JC-1 mitochondrial potential readout, lung cancer cells – cell-based, A549, JC-1 fluorescence, basal, 24 h, 100 nL, profiling panel (AID 1138); settings: higher = more signal;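 note: A549 lung adenocarcinoma cells under basal conditions with no added stimulus; test concentration not given here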
Lefty1 = Lefty1 protein binding to printed compounds – biochemical, small-molecule microarray, 635/667 nm fluorescence, primary screen (AID 1139); settings: fluorescence 635/667, higher = more signal
[8] = test system: wheat germ agglutinin (Triticum aestivum), Alexa647-labelled; assay: Alexa647-WGA lectin binding to printed small molecules – biochemical, small-molecule microarray, 635/667 nm fluorescence, artefact control for SMM control-protein annotation, profiling panel (AID 1140); settings: WGA-A647 binding, 635 nm fluorescence, higher = more signal;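 note: score merges 667 nm feature emission with signal to noise over triplicate slides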
[9] = biological target: Luciferin 4-monooxygenase (Photinus pyralis) (UniProt P08659); assay: inhibition of purified Photinus pyralis luciferase – biochemical, luminescence, purified enzyme, 2006 set, primary screen (AID 1141); settings: purified firefly luciferase, SteadyGlo luminescence, 30 min; higher = more signal, called active from +8 up or from −8 down;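 note: cell-free assay with purified firefly luciferase at 100 ng per well in PBS; test concentration not given here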
Luciferin 4-monooxygenase (Photinus pyralis), sequence (P08659 whole entry, looked up): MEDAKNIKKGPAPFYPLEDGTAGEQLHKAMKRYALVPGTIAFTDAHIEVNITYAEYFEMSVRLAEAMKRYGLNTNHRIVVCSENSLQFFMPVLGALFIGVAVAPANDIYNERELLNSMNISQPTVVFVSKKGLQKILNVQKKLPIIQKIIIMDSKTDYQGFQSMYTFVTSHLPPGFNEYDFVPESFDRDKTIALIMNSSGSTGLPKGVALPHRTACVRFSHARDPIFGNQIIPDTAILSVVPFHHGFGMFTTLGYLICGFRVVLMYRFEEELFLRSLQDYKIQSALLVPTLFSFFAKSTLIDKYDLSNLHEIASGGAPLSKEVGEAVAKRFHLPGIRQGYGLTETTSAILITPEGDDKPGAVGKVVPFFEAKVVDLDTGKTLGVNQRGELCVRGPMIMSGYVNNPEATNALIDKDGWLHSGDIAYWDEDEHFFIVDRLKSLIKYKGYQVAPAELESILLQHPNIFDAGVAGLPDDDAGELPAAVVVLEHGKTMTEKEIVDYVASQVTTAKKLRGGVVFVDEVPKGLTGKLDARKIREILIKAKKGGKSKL

Structure (SMILES) | composite z-score [1] | composite z-score [2] | composite z-score [3] | composite z-score [4] | composite z-score [5] | composite z-score [6] | z-score [7] | composite z-score (Lefty1) | composite z-score [8] | z-score [9]
O=c1cccc(-c2ccccc2Cl)o1 | 0.0166 | 0.461 | 0.678 | -0.0231 | 0.0968 | -0.488 | -0.556 | 0.0182 | -0.0467 | 0.294 (inactive)
CCOc1ccc(N2C(=O)CSC2c2cccc([N+](=O)[O-])c2)cc1 (stereo not given) | 0.798 | 0.636 | 0.65 | 0.71 | 0.0936 | 0.176 | 0.56 | -0.157 | 1.09 | 0.8 (inactive)
COc1ccc(CCNC(=O)[C@@]2(C)c3ccccc3C(=O)N(c3ccc(C)cn3)[C@H]2c2ccc(CO)cc2)cc1 | -0.463 | -0.0172 | -0.284 | -1.95 | -0.298 | -1.09 | 0.14 | -0.601 | -0.902 | 1.14 (inactive)
COC(=O)[C@H](Cc1ccccc1)N[C@H](/C=C/C1CC1)[C@@H](O)Cc1ccccc1 | -0.174 | -0.688 | -0.295 | -1.05 | 0.395 | 0.123 | -0.0444 | -0.0264 | 0.0999 | 0.723 (inactive)
O=C1O[C@@H](c2ccccc2)[C@@H](c2ccccc2)N2[C@@H](c3ccccc3OCCO)[C@]3(C(=O)Nc4ccc(C#CC5(O)CCCCCC5)cc43)[C@@H](C(=O)N3CCN(c4ncccn4)CC3)[C@H]12 | 1.25 | 1.2 | 0.564 | 0.885 | 1.03 | 1.15 | -0.758 | 0.62 | 0.742 | -1.39 (inactive)
COc1ccc(C#Cc2ccc3c(c2)[C@]2(C(=O)N3)[C@H](c3ccc(O)cc3)N3[C@H](c4ccccc4)[C@H](c4ccccc4)OC(=O)[C@H]3[C@@H]2C(=O)N2CCc3cc(OC)c(OC)cc3C2)cc1 | 0.645 | 1.19 | 0.174 | 0.933 | 1.15 | 1.36 | -0.577 | 1.12 | 0.384 | -0.798 (inactive)
[N-]=[N+]=NCc1ccccc1[C@@H]1OC(c2ccc(OCCCO)cc2)=N[C@]1(CCS(=O)(=O)c1ccccc1)C(=O)N1CCCCC1 | 0.621 | 1.26 | 0.0201 | 1.08 | 0.981 | 0.432 | -0.706 | 0.275 | 1.02 | -0.938 (inactive)
COC(=O)[C@@]1(Cc2ccc(F)cc2)[C@H]2c3cc(C(=O)N(C)C)n(Cc4ccc(C)o4)c3C[C@H]2CN1C(=O)c1ccccc1 | 1.17 | 0.761 | -0.42 | -1.92 | -1.96 | -1.4 | 0.546 | -1.2 | 0.319 | 0.483 (inactive)
O=C1C2C=CC(C(O)C=Cc3ccc([N+](=O)[O-])cc3)N(n3cnnc3)C2C(=O)N1Cc1ccccc1 (stereo not given) | 1.88 | 1.06 | 0.376 | 0.699 | 1.16 | -0.0745 | -0.772 | -0.0293 | 0.941 | 0.872 (inactive)
C=CC1c2cc(O)c(OC)cc2CCN1Cc1cccc(OC(F)(F)F)c1 (stereo not given) | 1.33 | 0.167 | 0.408 | -0.36 | -0.0223 | -0.43 | -1.03 | -0.145 | 1.01 | 0.454 (inactive)
CC1CC/C=C\[C@H]2OC34C=CCN(c5ccc6ccccc6c5)C(=O)[C@H]3N(CCO)C(=O)[C@@H]4C2C(=O)O1 (stereo not given in full) | -0.9 | -0.898 | -0.645 | -0.0601 | -0.839 | -0.467 | -0.245 | -0.708 | 1.03 | 0.288 (inactive)
COC(=O)[C@@]1(Cc2ccc(OC)cc2)[C@H]2c3cc(C(=O)N4CCCC4)n(Cc4nc5ccccc5[nH]4)c3C[C@H]2CN1C(=O)c1ccccc1 | 2.01 | 1.24 | 1.64 | 1.05 | 0.979 | -0.202 | 1.92 | -0.47 | 1.14 | 1.53 (inactive)
C=CCN1C(=O)[C@]2(O[C@H](CCO)[C@@H]([Si](C)(C)c3ccc(OC)cc3)[C@@H]2C)c2cc(N(C=O)c3ccccc3)ccc21 | 0.896 | 0.823 | -0.0453 | -0.16 | -0.193 | -0.129 | -1.08 | 0.148 | 0.792 | -0.914 (inactive)
CC(C)[Si](C#CCCCC#N)(O[C@H](c1ccccc1)c1cn(Cc2cccc(Cl)c2)nn1)C(C)C | 0.822 | 0.953 | -0.213 | 0.902 | 1.13 | 0.955 | 5.27 | 0.764 | 0.276 | -0.513 (inactive)
Cc1ccc([C@H]2C(C(=O)O)=CCN2S(=O)(=O)c2ccc(C)cc2)cc1 | 0.388 | 0.64 | 1.36 | -0.169 | 0.585 | -0.6 | -0.575 | 0.0829 | 0.572 | 0.838 (inactive)
CC=CC(O)C1C=CC2C(=O)N(C)C(=O)C2N1N(c1ccccc1)c1ccccc1 (stereo not given) | 0.573 | -0.226 | 0.0652 | 0.241 | 0.803 | -0.024 | 1.32 | 0.212 | 0.318 | 1.36 (inactive)
COCCOC(=O)N1C(=O)[C@@]2(c3ccccc31)[C@H](C(N)=O)[C@H]1C(=O)O[C@H](c3ccccc3)[C@H](c3ccccc3)N1[C@@H]2c1ccc(O)cc1 | 0.142 | 1.04 | 0.386 | -0.649 | 0.412 | -0.488 | 0.381 | 0.429 | 0.839 | -1.65 (inactive)

Structure (SMILES) | composite z-score [1] | composite z-score [2] | composite z-score [3] | composite z-score [4] | composite z-score [5] | composite z-score [6] | z-score [7] | composite z-score (Lefty1) | composite z-score [8] | z-score [9]
COc1ccc(NC(=O)O[C@H]2[C@H](OC(=O)c3cc4ccccc4[nH]3)[C@@H](OC(=O)c3cc4ccccc4[nH]3)[C@@H](OC)O[C@@H]2CO)cc1 | 1.23 | 0.359 | 0.448 | 0.662 | 0.752 | 1.38 | 0.816 | 0.194 | 0.566 | -2.09 (inactive)
C[C@H]1C2[C@H](Cc3ccccc3)NC(=O)[C@]23C(=O)NCC(=O)N2CCC[C@H]2C(=O)NC/C=C/CCC/C=C/C3[C@@H]2O[C@]12C (stereo not given in full) | 0.295 | -1.28 | -0.502 | -0.489 | -0.0491 | -0.0881 | -0.979 | -0.0374 | -0.704 | -0.44 (inactive)
CCCCC(=C=CC[C@H](O)c1cccc(OCCO)c1)C[C@H](O)c1ccccn1 | 0.536 | -0.0708 | -0.0538 | 0.538 | 0.346 | 0.257 | 0.782 | 0.38 | 0.0704 | -0.167 (inactive)
COc1ccc([Si](C)(C)[C@H]2[C@H](CCn3cc([C@H](O)c4ccccc4)nn3)O[C@@]3(C(=O)N(C)c4ccccc43)[C@@H]2C)cc1 | -0.0799 | 0.0391 | 0.254 | -1.37 | 0.862 | 0.322 | 1.65 | 1.23 | -0.0898 | -0.0548 (inactive)
CC(=CC1CCCCC1)[C@@H](NC(=O)c1cccnc1)c1ccc(-c2ccccc2)cc1 | 0.219 | 0.242 | -0.0341 | 0.0017 | -0.0317 | -0.741 | -0.637 | -0.496 | 0.495 | 0.722 (inactive)
C=CCNC(=O)[C@H]1[C@@H]2C(=O)O[C@@H](c3ccccc3)[C@@H](c3ccccc3)N2[C@@H](c2ccc(OCCO)cc2)[C@]12C(=O)Nc1ccc(C#CCC(C(=O)OC)C(=O)OC)cc12 | 2.47 | 1.2 | 0.413 | 0.858 | 0.929 | 0.826 | -0.765 | 0.385 | 0.887 | -0.275 (inactive)
CCOC(=O)C1=CC[C@H]2C(=O)N(c3ccccc3)C(=O)[C@@H]12 | 2.18 | 1.32 | 0.291 | 1.04 | 1.24 | 0.385 | -1.44 | 0.655 | 0.56 | 0.332 (inactive)
[N-]=[N+]=NCc1ccccc1C[C@@]1(C(=O)NCC(O)CO)N=C(c2ccc(OCCCO)cc2)O[C@@H]1c1ccccc1 (stereo not given in full) | 1.86 | 0.0034 | -0.225 | -0.513 | 0.602 | -0.287 | 0.663 | -1.7 | 0.276 | -1.69 (inactive)
O=C1[C@H]2C=C(I)[C@H](C[C@@H]2OCCCCO)[C@@]12CO2 | -0.276 | 0.0789 | 0.465 | -0.327 | 0.167 | -0.0868 | -0.106 | 0.115 | -0.428 | 0.291 (inactive)
O=C(O)[C@H]1C[C@H]2C(=O)N3CCC[C@H]3C(=O)N2[C@H]1c1ccc(O)cc1 | 0.0617 | -0.94 | -0.222 | -1.83 | -0.374 | -0.879 | 1.62 | -0.801 | -0.842 | -2.53 (inactive)
C=CC[C@]1(C(=O)NCc2ccccc2)N=C(c2ccc(OCCCO)cc2)O[C@H]1c1ccccc1CN=[N+]=[N-] | 1.25 | 1.21 | 0.112 | 1.02 | 1.31 | 1.09 | 1.22 | 0.497 | 0.666 | -0.238 (inactive)
CCOC(=O)C1=CCC(c2ccc(F)cc2)N(S(=O)(=O)c2ccc(C)cc2)C1 (stereo not given) | -0.596 | 0.818 | 1.52 | 0.265 | 0.345 | -0.287 | -0.231 | 0.471 | 0.764 | 1.4 (inactive)
CC(C)(C)OC(=O)CC[C@]1(C(=O)NCCN2CCOCC2)COC(c2ccc(OCCCO)cc2)=N1 | 1.34 | 1.19 | 0.436 | 0.46 | 1.32 | 1.78 | -0.13 | 0.78 | 0.253 | 0.965 (inactive)
CCCCC(=C=CC[C@@H](O)c1cccc(OCCO)c1)C[C@@H](O)c1ccccn1 | 2.56 | 0.873 | -0.204 | 0.837 | 1.31 | 0.605 | 0.0206 | 1.2 | 0.26 | 0.0494 (inactive)
NC(=O)[C@@H]1[C@H]2C(=O)O[C@H](c3ccccc3)[C@H](c3ccccc3)N2[C@H](c2ccc(OCCO)cc2)[C@@]12C(=O)Nc1ccc(C#CC3=CCCCC3)cc12 | 0.823 | 1.21 | 1.33 | 1.01 | 1.22 | 0.413 | -1.87 | 0.741 | 0.632 | -2.48 (inactive)
CN(C)CCCC[C@@H]1NC(=O)[C@H]2C[C@@H](C(=O)NCCCCCN)[C@@H](c3cccc(OCCO)c3)N2C1=O | 2.91 | 1.12 | 0.297 | 1.01 | 1.38 | 1.22 | 0.129 | 1.66 | 1.48 | -0.69 (inactive)
